# From the supplement of paper PMC10646978
# ± gives the standard deviation.
# Experiments:
# Settings in all cases: modulator concentration 10 µM
# [1] = tested on: RAW-Dual (murine macrophage reporter line); assay: NF-kB reporter (SEAP) activity fold change vs agonist alone; higher = enhanced NF-kB activity
# Outline: (§1)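 RAW-Dual murine macrophage reporter cells were seeded at 50 000 per well in 384-well plates and pre-incubated 1 hour at 37 °C with compound pin-transferred to 10 μM final. After 1 hour, a PRR agonist was added and cells incubated overnight. Supernatant NF-κB (SEAP, QUANTI-Blue, 620 nm absorbance) and IRF (Lucia luciferase, QUANTI-Luc, luminescence) signals were divided by the mean agonist-only control on the same plate to give fold change. Two replicate plates were averaged, with errors by propagation.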
# [2] = tested on: RAW-Dual (murine macrophage reporter line); assay: IRF reporter (Lucia luciferase) activity fold change vs agonist alone; higher = enhanced IRF activity
# Outline: as §1
# [3] = tested on: RAW-Dual (murine macrophage reporter line); assay: viability score (confluency relative to resting cells, overnight) (fraction); higher = more viable, active = viable (0.7 or more)
# Outline: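 Compound was added at a final 10 μM to RAW-Dual macrophages in 384-well plates and left overnight. Confluency was imaged with IncuCyte, and two masks were generated in IncuCyte software over all imaged wells. Each viability score is confluency relative to resting cells, and a compound met the cutoff only when both masks were above 70% of resting cells.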
# [4] = agonist: CpG ODN 1826 0.5 ug/mL
SMILES,"NF-kB reporter [1, 4]",NF-kB reporter ([1]; agonist: LPS 0.1 ug/mL),NF-kB reporter ([1]; agonist: MPLA […]),IRF reporter ([2]; agonist: 3'3'-cGAMP 10 ug/mL),IRF reporter ([2]; agonist: LPS 0.1 ug/mL),IRF reporter ([2]; agonist: MPLA […]),viability score [3]
NS(=O)(=O)C#Cc1ccccc1,0.0641 ± 0.011,0.0588 ± 0.0047,0.159 ± 0.013,0.0153 ± 0.0016,0.0325 ± 0.0031,0.0392 ± 0.0098,0.7 (active)
O=C(c1ccccc1)c1cc([N+](=O)[O-])ccc1N1CCOCC1,2.4 ± 0.19,1.15 ± 0.069,1.88 ± 0.13,0.297 ± 0.03,1.65 ± 0.12,1.48 ± 0.32,0.739 (active)
N=C(N)NCCN1CCCCCCC1.O=S(=O)(O)O,1.25 ± 0.3,1.11 ± 0.088,1.24 ± 0.26,0.929 ± 0.032,1.27 ± 0.14,1.24 ± 0.12,0.993 (active)
CCC(C(=O)NCc1ccnc(-c2ccncc2)c1)c1ccccc1 (stereo not drawn),1.27 ± 0.09,1.1 ± 0.084,1.12 ± 0.03,0.574 ± 0.029,0.654 ± 0.086,0.545 ± 0.12,0.994 (active)
CC(CCc1ccccc1)NCC(O)c1ccc(O)c(C(N)=O)c1.Cl (stereo not drawn),1.04 ± 0.15,1.18 ± 0.088,1.1 ± 0.061,0.944 ± 0.033,1.11 ± 0.095,1.22 ± 0.23,0.984 (active)
Fc1ccc(Nc2nc(NN=Cc3c[nH]nc3-c3ccccc3)nc(N3CCOCC3)n2)cc1,0.537 ± 0.044,0.981 ± 0.071,2.12 ± 0.2,1 ± 0.1,1.57 ± 0.21,2.78 ± 0.4,0.875 (active)
CCOc1ccc(Nc2nc(Nc3ccc(OCC)cc3)nc(N3CCOCC3)n2)cc1,0.35 ± 0.02,1.76 ± 0.13,2.82 ± 0.16,1.14 ± 0.083,4.42 ± 3,4.93 ± 2.5,0.762 (active)
Oc1ccc(-c2cnc(-c3ccc(O)cc3)nc2)cc1,0.924 ± 0.22,0.965 ± 0.091,1.42 ± 0.1,0.347 ± 0.017,0.555 ± 0.08,0.591 ± 0.16,0.927 (active)
CN(C)CCN(Cc1ccccc1)Cc1cc(Cl)cc(Cl)c1O,0.799 ± 0.063,0.918 ± 0.081,0.996 ± 0.086,0.947 ± 0.058,1.29 ± 0.074,1.32 ± 0.12,1.01 (active)
COc1ccc(NCN2C(=O)c3ccccc3C2=O)c(OC)c1,0.844 ± 0.066,0.972 ± 0.058,1.08 ± 0.1,0.911 ± 0.044,1.42 ± 0.084,1.61 ± 0.21,0.991 (active)
Cc1ccc(C(=O)NC(=S)Nc2nc(-c3cccc([N+](=O)[O-])c3)cs2)cc1C,1.02 ± 0.12,0.98 ± 0.16,0.977 ± 0.036,0.931 ± 0.17,1.08 ± 0.094,1.12 ± 0.13,1 (active)
O=C(N/N=C/c1ccc([N+](=O)[O-])o1)c1ccc(O)cc1,1.54 ± 0.21,2.63 ± 0.4,2.97 ± 0.26,1.01 ± 0.051,1.88 ± 0.34,1.43 ± 0.12,0.968 (active)
CN(C)CCOC1=Cc2ccccc2Sc2ccc(Cl)cc21 [Prestw-1368],0.965 ± 0.077,0.97 ± 0.094,1.11 ± 0.039,0.772 ± 0.031,0.895 ± 0.061,0.761 ± 0.099,0.994 (active)
CC12C=CC(CO)(O1)C1C(=O)NC(=O)C12 (stereo not drawn),1.26 ± 0.1,1.07 ± 0.066,0.838 ± 0.082,0.907 ± 0.047,0.469 ± 0.027,0.32 ± 0.027,0.783 (active)
